Data on 17 compounds can be found in PubChem BioAssay (NCI).

This is part of a sample that, as a whole, favours compounds with a hit. Of some 83,000 tested, about 20% had one in any assay.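 Assay: single dose, 48 h. Readout: percent growth (0 = no net growth; negative = cell death). Active: <10.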 A number with no mark means an inactive call. The source made the active and inactive calls.

What all share (assay): NCI-60 one-dose screen, 48 h (100 = growth as untreated, 0 = no growth, -100 = all killed)
What all share (settings): 10 µM unless noted

The test system of test [1] is SR leukemia.
The test system of test [2] is RPMI-8226 leukemia.
The test system of test [3] is OVCAR-8 ovarian.
In test [4] the test system is OVCAR-5 ovarian.
Test [5] deals with OVCAR-4 ovarian.
The subject of test [6] is SK-OV-3 ovarian.
Test [7] relates to IGROV1 ovarian.
In test [8] the test system is OVCAR-3 ovarian.
In test [9] the test system is HS 578T breast.
Test [10] relates to NCI/ADR-RES ovarian.
In test [11] the test system is BT-549 breast.
The test system of test [12] is MDA-MB-435 melanoma.
Test [13] concerns SW-620 colon.
The subject of test [14] is MCF7 breast.
Test [15] relates to HCT-116 colon.
For test [16], the system named is HCC-2998 colon.
Test [17] concerns KM12 colon.
For test [18], the system named is T-47D breast.

As to `C=C(C)[C@@H]1CC[C@]2(C)[C@H](C=CC3=C4C[C@@](C)(CO)CC[C@]4(C)CC[C@]32C)[C@@]1(C)CCCN`, the growth in test [1] is -31.4% (active); in [2], -33.3% (active); in test [3] it was -38.7% (active); in test [4] it was 19.1%; in test [5] it was -55.4% (active); in test [6] it was 8.02% (active). In addition, the growth is 6.46% (active) in [7]; -58.8% (active) in test [8]; -51.2% (active) in [9]; -40.7% (active) in test [10]; 80% in test [11]; -96.8% (active) in test [12]. The growth in [13] was -80.8% (active); in test [14], -78.5% (active); in test [15] it was -86.5% (active); in test [16], -92% (active); in test [17], -71.7% (active).
For `CC[C@H](Nc1nc(N)nc(C)c1C#N)c1nc2cccc(CN(C)c3ncc(C(=O)NO)cn3)c2c(=O)n1-c1ccccc1`, the growth is 14.1% in [1]; 4.89% (active) in test [2]; 4.22% (active) in test [3]; 3.2% (active) in test [4]; 31.4% in test [5]; -19.4% (active) in [6]. Besides, the growth was -36.2% (active) in [7]; 5.16% (active) in test [8]; 8.03% (active) in test [9]; -23.1% (active) in test [18]; 34.6% in test [11]; -3.69% (active) in test [12]. In addition, the growth in test [13] was 3.51% (active); in [14] it was 10.8%; in [15], -19.7% (active); in [16], -7.29% (active); in test [17], 16.4%.
With `COc1cc(Cc2cc(OC)c(O)c(OC)c2)cc(OC)c1O`, the growth is 28% in test [1]; 92.7% in [2]; 100% in [3]; 112% in [4]; 107% in test [5]; 98.3% in test [6]. For the same compound, the growth is 91.6% in test [7]; 96.2% in test [8]; 92.3% in [9]; 52.8% in [10]; 87.8% in test [11]; 2.4% (active) in [12]. The growth was 41.4% in test [13]; 68.1% in [14]; 85.6% in [15]; 73.5% in [16]; 55.7% in [17].
Turning to `C=C1C(=O)O[C@H]2[C@H]1CC/C(COC(=O)C(=O)c1c[nH]c3ccc(Cl)cc13)=C\CC[C@@]1(C)O[C@@H]21`, the growth in test [1] is 1.13% (active); in test [2], -39.1% (active); in test [3], -30.3% (active); in test [4] it was -36.6% (active); in [5], -89.3% (active); in test [6], 26.2%. The growth in test [7] was -81% (active); in test [8], -95% (active); in test [9], -14.2% (active); in test [10], -20% (active); in [18], -44.9% (active); in [11] it was -87.2% (active). Further, the growth in test [13] is -75.5% (active); in test [14], -32.5% (active); in [15], -99.6% (active); in test [16], -75.9% (active); in [17], -72.8% (active).
Consider `CN1C(=O)/C(=C/c2ccc(C(=O)Nc3ncc(Cc4cc(Cl)ccc4Cl)s3)cc2)SC1=S`, for which the growth in [1] was 63.9%; in [2], 57%; in test [3], 80.8%; in test [4] it was 70.7%; in test [5], 57%; in [6], 71.1%. Further, the growth is 56.9% in test [7]; 80.1% in [8]; 80.9% in [9]; 70.2% in [10]; 85.2% in [11]; 5.7% (active) in [12]. In addition, the growth in test [13] is 62.8%; in test [14] it was 67.4%; in test [15], 60.9%; in [16], 83.1%; in [17] it was 49.8%.
`COc1ccc(N/N=C/c2cn(-c3ccc(C(=O)O)cc3)nc2-c2cc3ccccc3oc2=O)cc1`: the growth was 44.8% in test [1]; 51.6% in test [2]; 65.4% in test [3]; 70.2% in [4]; 79% in test [5]; 99.1% in test [6]. In addition, the growth in [7] was 71.5%; in test [8] it was 74.1%; in test [9] it was 106%; in test [10], 67.6%; in test [11] it was 77.8%; in [12], 52.4%. The growth was 52.9% in test [13]; 49% in test [14]; 49.7% in [15]; 41.8% in [16]; 48.2% in test [17].
Consider `O=C(/C=C/c1ccccc1)N(C1CCCCC1)C1CCCCC1`, for which the growth in test [1] was 83.8%; in test [2], 51.8%; in test [3] it was 95%; in test [4], 106%; in test [5], 84%; in test [6] it was 117%. In addition, the growth was 116% in test [7]; 89.6% in test [8]; 90.8% in [9]; 74.5% in [10]; 69.2% in [18]; 77.3% in test [11]. Besides, the growth is 92.4% in test [13]; 88.4% in [14]; 57.6% in test [15]; 92.4% in [16]; 95.1% in [17].
Turning to `COc1cc(/C=C/C(=O)c2cc(OC)c(OC)c(OC)c2)ccc1Oc1nc2c(c(=O)n(C)c(=O)n2C)n1C`, the growth is 8.62% (active) in [1]; 6.12% (active) in test [2]; 10.7% in [3]; 5.82% (active) in test [4]; 19.1% in test [5]; 30.3% in [6]. Besides, the growth in [7] was -8.8% (active); in test [8], -48.4% (active); in test [9], 26.7%; in [10], 0.709% (active); in [18], -16.1% (active); in test [11], -57.7% (active). In addition, the growth in test [13] was -40% (active); in test [14], 0.476% (active); in [15], -80.6% (active); in test [16] it was -85.9% (active); in [17], -62.1% (active).
Take `CCN(CC)CCCC(Cc1ccccc1)Nc1c2ccc(Cl)cc2nc2ccc(OC)cc12` (configuration not stated): the growth in test [1] was -27.4% (active); in test [2], -6.17% (active); in test [3] it was 36.4%; in [4] it was 71.1%; in [5], 30.8%; in [6], 101%. For the same compound, the growth in test [7] was 32.7%; in test [8], 77.4%; in [9] it was 52.2%; in [10] it was 45%; in test [18], -6.99% (active); in test [11] it was 53.3%. Further, the growth in test [13] was 13.2%; in [14], -9.45% (active); in test [15], 14.6%; in [16] it was -72.1% (active); in [17], 45.3%.
For the compound `CNC(=O)Nc1ccc(-c2ccc3ncnc(Nc4cccc(Cl)c4)c3c2)cc1`, the growth is 27.6% in test [1]; 55.1% in test [2]; 54.6% in test [3]; 55.1% in test [4]; 69.7% in test [5]; 19.3% in test [6]. The growth is 12.3% in test [7]; 39.6% in [8]; 46.5% in test [9]; 57.6% in [10]; -4.13% (active) in test [18]; 50.9% in [11]. Also, the growth in test [13] is 93.9%; in test [14] it was 22.6%; in [15], 65.9%; in test [16], 74%; in [17], 61.3%.
For `COc1ccc(-c2cc(-c3cc(OC)ccc3OC)nc(SCC(C)=O)c2C#N)cc1`, the growth in test [1] was 32.1%; in test [2] it was 33.2%; in [3] it was 80.8%; in test [4], 84.1%; in test [5] it was 69.6%; in test [6], 59.9%. Besides, the growth was 83.9% in test [7]; 66.4% in [8]; 76.1% in [9]; 52.1% in [10]; 61% in test [11]; 36.1% in [12]. Further, the growth in test [13] is 92.1%; in test [14], 70.6%; in [15], 74%; in test [16], 84.5%; in [17], 60.2%.
Take `C[C@@H]1CN(c2cnc(C(=O)Nc3cc(F)cc4cccnc34)cn2)C[C@H](C)N1`: the growth was 28.6% in test [1]; 26% in test [2]; 61.1% in test [3]; 83.9% in test [4]; 12.7% in test [5]; 86.2% in [6]. Also, the growth in test [7] is 78.9%; in [8], 39.5%; in [9] it was 76.8%; in [10], 66%; in [18], 30%; in [11], 102%. Further, the growth was 46.2% in [13]; 9.07% (active) in test [14]; 13.1% in test [15]; 91.7% in [16]; 83.4% in test [17].
With `CN(C)C1CN(C(=O)c2cc(-c3ccc4ncnc(N5CCc6cc(F)c(Cl)cc65)c4c3)cnc2N)C1`, the growth is 13.3% in test [1]; -10.8% (active) in [2]; 16% in [3]; 28.1% in test [4]; 5.94% (active) in test [5]; 23.1% in [6]. Also, the growth is -33.6% (active) in test [7]; -16.5% (active) in [8]; -24.1% (active) in test [9]; 21.1% in test [10]; -12.8% (active) in test [11]; 9.39% (active) in [12]. Moreover, the growth in test [13] was 19.1%; in test [14], 5.85% (active); in test [15], 10.6%; in test [16] it was 15.3%; in test [17], 18.2%.
In the case of `CCOc1ncc([N+](=O)[O-])c(OCC)n1`, the growth in test [1] was 93.7%; in test [2] it was 84.8%; in test [3], 105%; in [4] it was 101%; in [5], 113%; in test [6], 97%. For the same compound, the growth was 107% in test [7]; 124% in test [8]; 121% in test [9]; 106% in test [18]; 105% in [11]; 111% in test [13]. The growth in test [14] was 93.8%; in test [15], 105%; in [16], 99.4%; in [17], 117%.
Turning to `CC(=O)c1sc(-c2ccc(F)cc2)cc1O`, the growth in test [1] was 82.6%; in [2], 105%; in test [3], 104%; in [4] it was 111%; in test [5], 79.5%; in test [6], 102%. The growth in test [7] is 115%; in test [8] it was 109%; in test [9], 117%; in [11] it was 93.8%; in test [12], 96.1%; in test [13] it was 106%. For the same compound, the growth is 94.5% in [14], 95.3% in [15], 103% in [16] and 95.6% in [17].
In the case of `O=C(NN1C(=O)CSC1c1cccc([N+](=O)[O-])c1)c1ccc(NC(=O)c2ccccn2)cc1` (configuration not stated), the growth in [1] was 20.5%; in [2], 103%; in test [3], 99.5%; in [4], 92.6%; in test [5], 110%; in test [7] it was 90%. Besides, the growth in [8] was 103%; in test [9] it was 103%; in test [10], 90.8%; in [18] it was 94.7%; in [11], 99.6%; in test [12] it was 98.9%. Also, the growth in test [13] is 104%; in test [14], 89.2%; in test [15], 98.3%; in [16], 90%; in [17] it was 93.8%.
Take `O=C(c1cccc(N2CCOCC2)n1)c1c[nH]c2ccccc12`: the growth in test [1] is 95.7%; in test [2], 96.6%; in [3], 89.9%; in test [4], 105%; in test [5] it was 82.3%; in test [7], 70%. The growth was 91% in [8]; 89.2% in [9]; 97.2% in [10]; 70.7% in test [18]; 117% in test [11]; 99.7% in test [12]. Further, the growth in test [13] is 94.1%; in test [14] it was 66%; in test [15], 97.7%; in [16] it was 113%; in test [17], 90.5%.
